# PubChem BioAssay (NCATS)
# Records with an inconclusive call do not appear. Where a call stands in place of a potency, no number is given. Values without a mark were called inactive. Calls of active or inactive are those of the source. Unless noted, calls come from the whole dose curve; as a rule, active = well fitted curve in the direction sought with a large enough effect; inconclusive = small, poorly fitted or top-dose-only effect, or another doubt; inactive = no such curve, though single readings can be large; an effect the other way counts as inactive or inconclusive.
# How the values were obtained:
# [1] = target: Rap guanine nucleotide exchange factor 3 (Homo sapiens) (UniProt O95398); assay: Confirmatory qHTS for antagonist of cAMP-regulated guanine nucleotide exchange factor 3 (EPAC1) (AID 1645880); settings: EPAC1 Rap1B-BODIPY-GDP exchange, fluorescence; activity, negative = inhibition: at 115 µM (top of the series); note: nearly all actives have a fitted effect of over 55% in size; note: potency is the fitted concentration of half-maximal effect
# Chain of Rap guanine nucleotide exchange factor 3 (Homo sapiens) (O95398 whole entry, looked up): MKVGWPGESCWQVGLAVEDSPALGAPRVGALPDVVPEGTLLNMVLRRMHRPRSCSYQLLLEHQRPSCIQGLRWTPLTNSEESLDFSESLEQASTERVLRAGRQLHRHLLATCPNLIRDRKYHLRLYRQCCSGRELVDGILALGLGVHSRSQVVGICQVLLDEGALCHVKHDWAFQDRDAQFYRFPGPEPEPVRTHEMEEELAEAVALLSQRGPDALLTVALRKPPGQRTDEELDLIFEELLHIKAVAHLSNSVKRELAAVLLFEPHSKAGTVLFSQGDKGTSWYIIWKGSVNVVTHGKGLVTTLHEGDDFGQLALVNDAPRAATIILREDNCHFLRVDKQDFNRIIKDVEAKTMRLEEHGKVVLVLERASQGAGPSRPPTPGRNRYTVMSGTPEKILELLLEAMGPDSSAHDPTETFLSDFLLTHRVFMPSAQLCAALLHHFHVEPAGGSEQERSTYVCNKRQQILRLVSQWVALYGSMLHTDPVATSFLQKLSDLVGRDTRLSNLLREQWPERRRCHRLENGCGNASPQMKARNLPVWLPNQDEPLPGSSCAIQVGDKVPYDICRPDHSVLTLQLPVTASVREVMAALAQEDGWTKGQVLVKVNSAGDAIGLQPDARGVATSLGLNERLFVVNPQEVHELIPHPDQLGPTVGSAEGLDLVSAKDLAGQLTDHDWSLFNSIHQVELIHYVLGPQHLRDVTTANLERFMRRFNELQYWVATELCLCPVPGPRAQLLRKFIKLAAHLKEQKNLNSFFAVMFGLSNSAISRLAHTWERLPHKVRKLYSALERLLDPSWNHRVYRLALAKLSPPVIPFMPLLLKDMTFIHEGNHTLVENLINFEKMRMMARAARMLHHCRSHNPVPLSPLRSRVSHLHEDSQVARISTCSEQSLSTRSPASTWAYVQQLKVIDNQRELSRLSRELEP
# Procedure, shortened: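 Nucleotide exchange uses 100 nM EPAC1, 250 nM RAP1B-BODIPY-GDP and 50 uM GDP, with compounds in a concentration-titration series. After 5 min at room temperature, fluorescence (480 nm ex/540 nm em) is read every 5 min for 30 min. Data are normalized to control ATA and DMSO.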
# [2] = target: Rap guanine nucleotide exchange factor 4 (Homo sapiens) (UniProt Q8WZA2); assay: Confirmatory qHTS for antagonist of cAMP-regulated guanine nucleotide exchange factor 4 (EPAC2) (AID 1645885); note: nearly all actives have a fitted effect of over 25% in size; note: potency is the fitted concentration of half-maximal effect
# Chain of Rap guanine nucleotide exchange factor 4 (Homo sapiens) (Q8WZA2 whole entry, looked up): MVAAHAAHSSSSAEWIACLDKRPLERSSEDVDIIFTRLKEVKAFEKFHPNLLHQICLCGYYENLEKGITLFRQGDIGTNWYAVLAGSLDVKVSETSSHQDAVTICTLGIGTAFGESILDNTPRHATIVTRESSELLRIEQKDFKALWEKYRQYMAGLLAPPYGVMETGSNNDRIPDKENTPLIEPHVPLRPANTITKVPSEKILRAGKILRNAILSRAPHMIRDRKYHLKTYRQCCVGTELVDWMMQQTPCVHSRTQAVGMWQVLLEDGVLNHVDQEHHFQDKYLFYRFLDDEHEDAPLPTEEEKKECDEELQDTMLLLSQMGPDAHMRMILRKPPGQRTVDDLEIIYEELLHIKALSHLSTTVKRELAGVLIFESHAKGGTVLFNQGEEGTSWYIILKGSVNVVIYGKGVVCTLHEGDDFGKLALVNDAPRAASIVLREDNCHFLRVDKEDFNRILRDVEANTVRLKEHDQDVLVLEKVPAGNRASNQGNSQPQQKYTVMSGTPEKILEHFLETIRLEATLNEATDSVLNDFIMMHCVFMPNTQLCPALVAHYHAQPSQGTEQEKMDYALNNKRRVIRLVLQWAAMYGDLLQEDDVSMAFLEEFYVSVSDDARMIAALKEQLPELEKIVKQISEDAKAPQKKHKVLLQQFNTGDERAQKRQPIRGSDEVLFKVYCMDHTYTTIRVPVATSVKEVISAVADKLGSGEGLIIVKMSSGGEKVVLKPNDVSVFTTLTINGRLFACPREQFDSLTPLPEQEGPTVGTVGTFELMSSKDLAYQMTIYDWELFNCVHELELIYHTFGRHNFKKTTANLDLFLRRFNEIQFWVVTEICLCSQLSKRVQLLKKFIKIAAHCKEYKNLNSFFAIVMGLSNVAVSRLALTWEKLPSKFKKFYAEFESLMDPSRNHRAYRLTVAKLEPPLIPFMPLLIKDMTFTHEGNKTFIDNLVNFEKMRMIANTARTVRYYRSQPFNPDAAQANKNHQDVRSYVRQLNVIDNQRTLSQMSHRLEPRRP
# [3] = target: Rap guanine nucleotide exchange factor 3 (Homo sapiens) (UniProt O95398); assay: Counterscreen qHTS for antagonist of cAMP-regulated guanine nucleotide exchange factor 3 (EPAC1) (AID 1645888);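 note: fluorescence loss as bound BODIPY-GDP is released from Rap1B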
# Procedure, shortened: (§1)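 Rap1B-BODIPY-GDP 250 nM + GDP 50 uM; cpds 7-pt, final 9.74 nM–152 uM (activator mode) or from 7.32 nM upwards (inhibitor mode); RT; FI 480/540 nm at 5 and 30 min, then ± cAMP, reread.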
# [4] = target: Rap guanine nucleotide exchange factor 3 (Homo sapiens) (UniProt O95398); assay: Counterscreen qHTS for agonist of cAMP-regulated guanine nucleotide exchange factor 3 (EPAC1) (AID 1645889); note: nearly all actives have a fitted effect of over 40% in size; note: potency is the fitted concentration of half-maximal effect
# Procedure, shortened: as §1
# [5] = target: Tumor susceptibility gene 101 protein (Homo sapiens) (UniProt Q99816); assay: qHTS Assay for Iinhibitors of HIV-1 Budding by Blocking the Interaction of PTAP/TSG101: Hit Validation (AID 651600); note: potency is the fitted concentration of half-maximal effect; nearly all actives have a fitted effect of over 70% in size
# Chain of Tumor susceptibility gene 101 protein (Homo sapiens) (Q99816 whole entry, looked up, the tested form may be a part): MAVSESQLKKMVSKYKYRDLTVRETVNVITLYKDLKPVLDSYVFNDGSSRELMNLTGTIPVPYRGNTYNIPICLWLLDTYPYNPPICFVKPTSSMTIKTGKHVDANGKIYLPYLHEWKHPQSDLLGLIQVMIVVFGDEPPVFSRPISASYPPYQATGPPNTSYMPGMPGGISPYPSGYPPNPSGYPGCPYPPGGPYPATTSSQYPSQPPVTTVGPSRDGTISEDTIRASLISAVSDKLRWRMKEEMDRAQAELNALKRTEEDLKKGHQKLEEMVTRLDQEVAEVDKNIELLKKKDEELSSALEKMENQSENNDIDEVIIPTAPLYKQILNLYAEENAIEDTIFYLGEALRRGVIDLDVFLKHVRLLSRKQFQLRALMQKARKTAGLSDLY
# Procedure, shortened: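 FITC-PTAP peptide (50 nM final) binding to Tsg101 binding domain (10 uM final) was measured by polarization after 20 min at r.t. with compounds, in 10 mM HEPES pH 7.5 buffer with 0.15 M NaCl and 0.01% Tween 20.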
# [6] = AP1 Signaling Pathway (AID 357; active = well fitted curve in either direction with a large enough effect, not every such curve was filed as active;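 note: ME-180 reporter cells stimulated with EGF at its EC50 level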); settings: ME-180 AP-1-bla reporter, EGF-induced, beta-lactamase ratio, 5 h; at 7.69 µM (top of the series) unless noted
# Procedure, shortened: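 A ratiometric CCF4 readout (405 nm excitation; 460 and 530 nm emission) quantified AP-1-driven beta-lactamase in ME-180 cells after 5 h with compound and EC50 EGF; AC50 values were derived for activators and inhibitors.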
# [7] = target: Cytochrome P450 1A2 (Homo sapiens) (UniProt P05177); assay: p450-cyp1a2 (AID 410; calls by dose curve; note: potency is the fitted concentration of half-maximal effect)
# Chain of Cytochrome P450 1A2 (Homo sapiens) (P05177 whole entry, looked up): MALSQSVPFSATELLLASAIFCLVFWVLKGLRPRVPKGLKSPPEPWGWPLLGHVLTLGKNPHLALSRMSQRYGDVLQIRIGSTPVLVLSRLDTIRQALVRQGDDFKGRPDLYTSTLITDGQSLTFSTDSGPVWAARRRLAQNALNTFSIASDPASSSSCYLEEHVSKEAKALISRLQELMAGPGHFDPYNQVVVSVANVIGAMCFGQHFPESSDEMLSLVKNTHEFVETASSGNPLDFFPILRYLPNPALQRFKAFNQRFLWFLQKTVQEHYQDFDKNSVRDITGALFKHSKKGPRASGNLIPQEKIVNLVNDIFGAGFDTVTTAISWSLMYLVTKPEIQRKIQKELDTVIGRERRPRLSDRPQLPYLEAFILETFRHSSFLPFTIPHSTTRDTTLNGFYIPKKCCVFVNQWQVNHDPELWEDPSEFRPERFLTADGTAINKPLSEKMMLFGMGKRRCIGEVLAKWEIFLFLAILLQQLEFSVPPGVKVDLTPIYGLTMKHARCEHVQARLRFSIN
# Procedure, shortened: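 Luminescent readout of luciferin formed from Luciferin-ME by human CYP1A2; data normalized against complete inhibition by 57 uM furafylline. Enzyme 20nM, substrate 100uM at Km, 100mM KPO4 buffer, 60 min reaction at room temperature.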
# [8] = NFAT Signaling Pathway (AID 444; active = well fitted curve in either direction with a large enough effect, not every such curve was filed as active;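 note: carbachol stimulus at about its EC50 of 1 µM final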); settings: Jurkat NFAT-bla M1, carbachol, beta-lactamase ratio, 5 h; at 7.69 µM (top of the series) unless noted
# Procedure, shortened: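 Read-out: CCF4 FRET ratio (460 nm/530 nm) after 1 h RT dye loading, used for %activity and AC50 from titration series. Cells: Jurkat NFAT-β-lactamase/M1 line, treated with compound plus 1 uM carbachol for 5 h, 37 °C.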
# [9] = Stat Signaling Pathway (AID 446; active = well fitted curve in either direction with a large enough effect, not every such curve was filed as active;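 note: ME-180 cervical cancer cells given 40 pM IL-6 alongside compound; SIE-controlled beta-lactamase reporter measured as 460/530 nm FRET emission ratio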)
# Procedure, shortened: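 Screening format detects activators and inhibitors alike: ME-180 SIE-bla cells stimulated at 40 pM IL-6 for 5 hrs with compound, then dual-emission beta-lactamase read at 405 nm excitation.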
# [10] = target: Mitogen-activated protein kinase 10 (Mus musculus) (UniProt Q61831); assay: JNK3 AlphaScreen Assay (AID 530; active = well fitted curve in either direction with a large enough effect, not every such curve was filed as active;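 note: kinase came from lysate of stimulated human HepG2 cells; signal reports phosphorylation of biotinylated GST-cJun 1-79 at Ser73 with 10 µM ATP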)
# Procedure, shortened: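 Compound titrations were preincubated 15 minutes at room temperature with substrate, antibody and pre-activated JNK3-containing HepG2 lysate. Reactions were started with 10 uM ATP and stopped with EDTA-containing bead buffer for AlphaScreen detection.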
# [11] = target: 3',5'-cyclic-AMP phosphodiesterase 4B (Homo sapiens) (UniProt Q07343); assay: qHTS Assay for Inhibitors of PDE-IV (AID 607; active = well fitted activation curve with a large enough effect in the main read-out, with a control signal flat, not every such curve was filed as active)
# Chain of 3',5'-cyclic-AMP phosphodiesterase 4B (Homo sapiens) (Q07343 whole entry, looked up): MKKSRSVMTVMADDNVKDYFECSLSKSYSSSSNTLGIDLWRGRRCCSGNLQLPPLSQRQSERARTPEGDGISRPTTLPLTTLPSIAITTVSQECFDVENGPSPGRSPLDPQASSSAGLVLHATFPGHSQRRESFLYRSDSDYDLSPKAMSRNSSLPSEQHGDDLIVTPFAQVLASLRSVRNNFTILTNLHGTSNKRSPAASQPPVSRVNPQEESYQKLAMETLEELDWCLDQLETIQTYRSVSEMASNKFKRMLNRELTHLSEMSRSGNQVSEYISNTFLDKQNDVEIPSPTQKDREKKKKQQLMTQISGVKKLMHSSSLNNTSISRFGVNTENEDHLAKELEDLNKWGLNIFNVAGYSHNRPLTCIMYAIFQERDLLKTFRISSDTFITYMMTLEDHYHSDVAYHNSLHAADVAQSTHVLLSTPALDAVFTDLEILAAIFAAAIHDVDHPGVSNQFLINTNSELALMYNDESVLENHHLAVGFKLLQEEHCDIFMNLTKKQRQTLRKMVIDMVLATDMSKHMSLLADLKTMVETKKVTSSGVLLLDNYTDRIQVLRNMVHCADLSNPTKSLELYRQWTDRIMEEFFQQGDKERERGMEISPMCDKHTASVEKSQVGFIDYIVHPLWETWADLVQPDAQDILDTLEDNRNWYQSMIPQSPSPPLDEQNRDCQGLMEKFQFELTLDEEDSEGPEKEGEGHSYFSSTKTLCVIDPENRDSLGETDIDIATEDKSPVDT
# Procedure, shortened: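 The readout is membrane depolarisation from a cAMP-sensing CNG channel, detected with a potential dye at ex 535/em 590. Cells were HEK293-derived (endogenous PDE-IV) at 1000 cells/well, titrated up to 22.9 uM final.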
structure (smiles),measurement,setting,value
CN(C(=O)c1cc2c(cc1Br)OCO2)c1cccc2ccccc12,Potency,[1],inactive
same,Potency,[2],inactive
same,Potency,[3],inactive
CCN(CC)c1ccc(C=C2SC(=S)NC2=O)cc1,Potency,[1],inactive
same,Potency,[2],84.9 µM (active)
same,Potency,[3],inactive
Cc1ccc(-c2nc3ccc(C)cn3c2CC2CCCCC2)cc1,Potency,[1],inactive
same,Potency,[2],inactive
same,Potency,[3],inactive
CCN1C(=O)C(=CC=CN(C)c2ccccc2)SC1=S,Potency,[1],inactive
same,Potency,[2],inactive
same,"activity change, negative = inhibition",[3],12.2% [at 30.8 µM]
same,Potency,[4],11.2 µM (active)
O=S(=O)(c1ccc(Cl)c2ccccc12)N1CCCC1,Potency,[1],inactive
same,Potency,[2],inactive
same,Potency,[3],inactive
same,Potency,[4],inactive
CCN1CCN(c2ccc(S(=O)(=O)N3CCCCC3)cc2NC(=O)c2cccc(OC(F)F)c2)CC1,Potency,[1],inactive
same,Potency,[2],inactive
same,Potency,[3],inactive
same,Potency,[4],inactive
Nc1ccc2nc3c(=O)n(C4CCCCC4)c(=O)[nH]c3nc2c1,Potency,[5],6.51 µM (active)
same,Potency,[1],inactive
same,Potency,[2],inactive
same,Potency,[3],inactive
same,Potency,[4],22.4 µM (active)
N=C(N)c1ccc(N=Nc2c(O)ccc3c2[nH]c2ccccc23)cc1,"activity change, negative = inhibition",[6],13.5%
same,Potency,[7],1.58 µM (active)
same,"activity change, negative = inhibition",[8],8.15%
same,outcome,[9],inactive
same,"activity change, negative = inhibition",[10],-6.35% [at 11.4 µM]
same,Potency,[11],inactive
same,Potency,[1],56.2 µM (active)
same,Potency,[2],inactive
same,"activity change, negative = inhibition",[3],-5.36% [at 30.8 µM]
same,activation,[4],33.2% [at 30.8 µM]
CC1=CC2=NC(=O)/C(=C/c3coc4ccccc4c3=O)C(=N)N2O1,Potency,[1],inactive
same,Potency,[2],75.7 µM (active)
same,Potency,[3],inactive
same,Potency,[4],39.8 µM (active)
O=C1CC2(CCN(S(=O)(=O)c3ccccc3F)CC2)Oc2ccccc21,Potency,[1],inactive
same,Potency,[2],inactive
same,Potency,[3],inactive
same,Potency,[4],10 µM (active)
CN1C(=O)c2cccc3c(N)ccc(c23)C1=O,Potency,[5],5.8 µM (active)
same,Potency,[1],inactive
same,Potency,[2],inactive
same,Potency,[3],inactive
same,Potency,[4],10 µM (active)
CC[n+]1ccc(/C=C/c2c[nH]c3ccccc23)cc1,Potency,[1],inactive
same,Potency,[2],inactive
same,Potency,[3],inactive
same,Potency,[4],44.7 µM (active)
Oc1ccc(N=Cc2sc3ccccc3c2Cl)cc1,Potency,[1],inactive
same,Potency,[2],inactive
same,Potency,[3],inactive
same,Potency,[4],inactive
